Measured values published in PubChem BioAssay (NCI).
This is part of a sample that, as a whole, favours compounds with a hit. Of some 79,000 tested, about 15% had one in any assay. Unmarked numbers belong to inactive results. Activity calls are given as the source filed them. No stated cut-off is given here; in the data, active means growth inhibition above about 70%; inactive means the rest. Where a SMILES comes first, the peptide text is derived from it. [ ]: non-standard residue; d: D form. The star is where a group is joined. ξ: configuration not given here. Cbz = O=C(OCc1ccccc1)*; ξK = NCCCCC(N)C(=O)O

Legend:
[1] = NCI Yeast Anticancer Drug Screen. Data for the rad50 strain (AID 155);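 further: 0% = growth of vehicle-only cultures of the same strain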; settings: S. cerevisiae rad50 strain growth inhibition, active compounds read high; at 50.0 µM unless noted
Procedure, shortened: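 Genetically altered yeast (DNA repair pathway); compound treatment; growth inhibition vs vehicle ctrl.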

[2] = NCI Yeast Anticancer Drug Screen. Data for the mec2-1 strain (AID 157); settings: S. cerevisiae mec2-1 strain, active compounds read high; at 50.0 µM unless noted
Procedure, shortened: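 Compounds were applied to mec2-1 yeast cells. Their growth was then compared with that of vehicle-treated cultures to give growth inhibition.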

[3] = NCI Yeast Anticancer Drug Screen. Data for the sgs1 mgt1 strain (AID 161);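 further: 0% = growth of cultures given vehicle only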; settings: S. cerevisiae sgs1 mgt1 strain, active compounds read high; at 50.0 µM unless noted
Procedure, shortened: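 Compounds are added to genetically altered yeast, and growth is compared with cultures given vehicle alone to give percent inhibition.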

[4] = NCI Yeast Anticancer Drug Screen. Data for the cln2 rad14 strain (AID 165);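 further: 0% = growth equal to vehicle treated cultures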; settings: S. cerevisiae cln2 rad14 strain, active compounds read high; at 50.0 µM unless noted
Procedure, shortened: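 Strain: cln2 rad14 yeast, altered in cell cycle control and DNA damage repair. Read-out: growth inhibition vs vehicle.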

[5] = NCI Yeast Anticancer Drug Screen. Data for the bub3 strain (AID 167); settings: S. cerevisiae bub3 mutant strain, active compounds read high; at 50.0 µM unless noted
Procedure, shortened: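 Yeast carrying a defined mutation is treated with each compound, and growth is compared with that of vehicle-exposed cells to give inhibition.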

[6] = NCI Yeast Anticancer Drug Screen. Data for the mlh1 rad18 strain (AID 175); settings: S. cerevisiae mlh1 rad18 strain growth inhibition, active compounds read high; at 50.0 µM unless noted
Procedure, shortened: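 A repair-deficient yeast strain is exposed to test compound, and growth is scored relative to vehicle-treated controls.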

Structure (SMILES) | growth inhibition [1] | growth inhibition [2] | growth inhibition [3] | growth inhibition [4] | growth inhibition [5] | growth inhibition [6]
Cc1nc(-c2ccc(N=Cc3ccc(N4CCC5(CCCCC5)CC4)cc3)cc2)cs1 | 25% | -2.05% | 15.7% | 18.6% | 6.1% | -3%
CNc1ccc(C=C2C=CC=C2)cc1 | 41.2% | 1.7% | 48.7% | 5.2% | 7.4% | 55.7%
Nc1n[n+](-c2cccc([N+](=O)[O-])c2)no1 | 32.4% | 16.4% | 69.5% | 5.3% | 81.4% (active) | 32.5%
O=C1c2ccccc2C(=O)c2c1ccc1c3ccccc3n(-c3ccccc3)c21 | 7.4% | 4.2% | 18.4% | -5.2% | 6.65% | 15.7%
COCc1ccccc1-n1nccc1S(C)=O (stereo unspecified) | -10.9% | 25.4% | 1.8% | 4.1% | 3.25% | -2.6%
N#CNC(N)=NCCO | -22.2% | -2.25% | -36.9% | -12% | -28.5% | -20.6%
Cc1ncc(CO)c(CO)c1OCC(O)CN1CCN(c2ccc(F)cc2)CC1 (stereo unspecified) | -15.8% | -2.65% | -8.25% | -41.2% | -6.9% | -0.45%
CCc1cccc(CC)c1NC(=O)OCCN(CC)CC | -3.8% | -16.9% | 10.4% | 16.8% | 11.6% | 4.15%
N#C/C(=C\C1CCCCC1Cl)C1CCC([N+](=O)[O-])CC1 (stereo unspecified) | 12.6% | 5.15% | 17.2% | -8.35% | 32.8% | 18.1%
CCN(CC)CCOc1cccc(NC(=O)CN(CC)CC)c1 | -8.2% | -25.8% | 15.3% | 1.4% | 17% | 1.65%
O=c1[nH]c(=O)c2cc(Cl)ccc2[nH]1 | 3.2% | 6.75% | -2.75% | -37% | 4.75% | 0.65%
CC[N+](CC)(CC)CCOc1nc(OCC[N+](CC)(CC)CC)nc(OCC[N+](CC)(CC)CC)n1 | 11.8% | 11% | 10.3% | 9.1% | 17.1% | 35%
CN(c1ccccc1)c1c(Cl)c(=O)oc2c1ccc1nc(-c3ccccc3)sc12 | 44.6% | 24.8% | 35.7% | 43.5% | -4.3% | 32.9%
CCOC(=O)Nc1ccccc1OCC | -10.6% | 2% | -4.3% | -90% | 6.2% | -3.45%
Clc1nc(NCCc2ccccc2)c2ncn(-c3ccccc3)c2n1 | 52.9% | 47.2% | 34.1% | 12.9% | 68.2% | 42.8%
O=C(CCl)Oc1ccc2ccccc2c1 | 27.1% | -2.05% | -8.05% | 8.25% | 13.1% | 31.4%
CN(C)N=Nc1ccc(S(C)(=O)=O)cc1 | 4.9% | 0.6% | 1.5% | -22.1% | 10.1% | 8.1%
CCOc1ccccc1N1CCN(CC(O)CSc2ccccc2)CC1 (stereo unspecified) | 1.3% | -9.25% | -6.2% | -33.6% | 4.95% | -2.65%
COc1cc2c(cc1C(C)c1ccc(Cl)cc1)OCO2 (stereo unspecified) | 12.8% | -1.55% | -1.6% | 21% | 20.2% | 4.9%
O=C(CCCCl)N1CCCCCC1 | -5.25% | 11.6% | -17.5% | -37% | 15.1% | 5.7%
N#Cc1c(N2CCCC2)nsc1Nc1ccc(F)cc1 | 2.6% | 2.85% | 0.8% | -16% | 4.4% | -9%

Structure (SMILES) | growth inhibition [1] | growth inhibition [2] | growth inhibition [3] | growth inhibition [4] | growth inhibition [5] | growth inhibition [6]
NCC(=O)NC(CCCCNC(=O)OCc1ccccc1)C(=O)O (stereo unspecified) (H-Gly-[ξK](Cbz)-OH) | -6.8% | 21% | -10.7% | -3.5% | -20.1% | -22.4%
C/C(CCc1ccccc1)=N\NC(N)=S | 7.1% | 0.95% | 9.55% | -35.1% | -5.5% | 10.3%
O=C1NC(Cc2ccccc2)C(=O)NC1Cc1ccccc1 (stereo unspecified) | 2.35% | -6.7% | 7.7% | -22.8% | -4.95% | -1.35%
Cc1ccc2oc3c(ccc(=O)n3C)c(=O)c2c1 | 28.6% | 7.1% | -17.6% | -22.1% | -35.5% | -59.3%
O=c1c2ccccc2n2c(=S)[nH]nc2n1-c1ccccc1 | -2.7% | 3.55% | -12.2% | 6.95% | 0.05% | -10.8%
C=C(C)CC(=O)O.CC(=O)[CH-]C(C)=O.CC(=O)[CH-]C(C)=O.CC(=O)[CH-]C(C)=O.[Zn+2].[Zn] | 30.2% | 10.8% | 16.2% | 6.8% | -0.85% | 21.1%
O=C(OCCCl)c1ccc(Cl)c(Cl)c1 | 5.75% | -20.1% | 7.05% | 9% | 3.75% | -19.9%
CN(Cc1cc(Br)cc(Br)c1O)Cc1c(O)ccc2ccccc12 | 98.8% (active) | 98.8% (active) | 98.8% (active) | 97.3% (active) | 98.2% (active) | 98.8% (active)
COC(=O)[C@]1(c2ccc(N(C)C)cc2OC)C[C@@H]2CCCN(CCc3c1[nH]c1ccccc31)C2 | -5.8% | -4.35% | -11.5% | 18.4% | -0.65% | 21.6%
CC(C)(C)c1ccc(C(C)(C)C)c(N2C(=O)c3ccc4c5ccc6c7c(ccc(c8ccc(c3c48)C2=O)c75)C(=O)N(c2cc(C(C)(C)C)ccc2C(C)(C)C)C6=O)c1 | -15.2% | -7.9% | -4.25% | -6.2% | -11.9% | -6.8%
Cc1ccc(Cl)cc1NC(=O)Nc1ccccc1Cl | 11.5% | 12.2% | 6.05% | -12.2% | 8.85% | -11%
Nc1nc(CCc2ccc(NC(=O)CBr)cc2)c(CCCCc2ccccc2)c(=O)[nH]1 | 16.4% | 1.85% | 25.8% | 24.2% | 3.75% | 16.2%
C=CCN(CC=C)C(=O)Nc1cccc(C)c1 | -27.2% | -43.9% | 1.3% | -3.15% | -2.6% | -21%
CCOc1ccc2nc(NC(=O)C(=O)C(c3cnc4ccccc4n3)[N+](=O)[O-])sc2c1 (stereo unspecified) | 23.6% | -13.4% | 24.4% | 8.95% | -22.4% | 13.8%
CC12CCC(CC1(Cl)Cl)C2 (stereo unspecified) | 9.75% | -5.8% | 21.1% | 14.3% | 4.7% | 26.9%
CN1c2ccccc2N(C)C23N(C)c4ccccc4N(C)C12N(C)c1ccccc1N3C (stereo unspecified) | -33% | 1.8% | -67.4% | 18.7% | -22.1% | -20.9%
O=C1CC2(C(=O)O)CC3CC2C(O1)C3I (stereo unspecified) | 13.7% | 10.6% | 24.1% | 13.1% | 14.5% | 21.2%
C/C(=N/NC(N)=S)c1ccc([N+](=O)[O-])cc1 | 75.7% (active) | -8.8% | -8.6% | -64.7% | -12.4% | -2.3%
Nc1cc(S(=O)(=O)O)cc2cc(S(=O)(=O)O)cc(S(=O)(=O)O)c12 | -31.6% | -51% | -29.6% | -144% | -17.5% | 23.4%
CC(C)OC(=O)Nc1ccc(O)cc1 | 10.8% | -6.7% | -2.45% | -19.4% | -3.45% | -5.7%
